Experimental data: the antibiotic and cytotoxicity screens of Wong et al. (2023)
In all, about 39,000 compounds went through this assay and about 3,300 (8.5%) were called active. The entries come from a sample that favours actives as a whole.

Each compound was assayed on HepG2 (assay: cytotoxicity call (relative viability < 0.9)). Conditions: 10 µM.

| SMILES | cytotoxicity call |
| --- | --- |
| COc1ccc(S(=O)(=O)N(C)C[C@@H]2Oc3ncc(C#Cc4ccc(OC)c(OC)c4)cc3C(=O)N([C@H](C)CO)C[C@@H]2C)cc1 | active |
| Nc1ccn([C@@H]2CS[C@H](CO)O2)c(=O)n1 | inactive |
| C[C@H](CO)N1C[C@H](C)[C@H](CN(C)Cc2ccc(Cl)c(Cl)c2)Oc2c(NC(=O)Nc3ccc4c(c3)OCO4)cccc2C1=O | inactive |
| Cc1cc2nc3c(=O)[nH]c(=O)nc-3n(C[C@@H](O)[C@@H](O)[C@@H](O)CO)c2cc1C | inactive |
| Nc1ccn([C@@H]2O[C@H](CO)[C@H](O)[C@@H]2O)c(=O)n1 | inactive |
| Cc1ccc(S(=O)(=O)Nc2ccc3c(c2)C(=O)N([C@H](C)CO)C[C@H](C)[C@H](CN(C)S(=O)(=O)c2ccc(C)cc2)OCCCC[C@@H](C)O3)cc1 | inactive |
| CCCCCCCCCCCCCCCC(=O)OC[C@H](NC(=O)C(Cl)Cl)[C@H](O)c1ccc([N+](=O)[O-])cc1 | inactive |
| C[C@H]1CCCCO[C@H](CN(C)Cc2ccc(Cl)c(Cl)c2)[C@@H](C)CN([C@@H](C)CO)C(=O)c2cc(NC(=O)CCC(F)(F)F)ccc2O1 | inactive |
| CC(=O)[C@@]12C=CCC[C@@H]1C[C@@H](C(=O)Nc1c(C)cccc1Cl)N2C(=O)c1nc(C)oc1C(F)(F)F | inactive |
| Cc1ccc(S(=O)(=O)Nc2ccc3c(c2)C(=O)N([C@H](C)CO)C[C@H](C)[C@@H](CN(C)CC2CCCCC2)OCCCC[C@@H](C)O3)cc1 | inactive |
| Nc1nnc(SC[C@@H](O)CO)s1 | inactive |
| CC(=O)N(C)C[C@@H]1Oc2cc(C#CCN(C)C)ccc2S(=O)(=O)N([C@H](C)CO)C[C@H]1C | inactive |
| COc1ccc2c3c([nH]c2c1)[C@H](CO)N(C[C@]13CCN(CC1)C(=O)c1ccccc1F)C(=O)Nc1ccccc1F | inactive |
| C#CCN(O[C@@H](/C=C/[C@@H](O)CCn1cc(-c2cccc(/C=C/C(=O)NO)c2)nn1)C1CC1)[C@@H](Cc1ccccc1)C(=O)OC | inactive |
| C[C@@H]1CCCCO[C@H](CN(C)Cc2ccc(C(=O)O)cc2)[C@@H](C)CN([C@@H](C)CO)C(=O)c2cc(NC(=O)NC3CCCCC3)ccc2O1 | inactive |
| C[C@H](CO)N1C[C@H](C)[C@@H](CN(C)C(=O)Nc2ccc(C(F)(F)F)cc2)OCCCC[C@H](C)Oc2ccc(NS(=O)(=O)c3cn(C)cn3)cc2C1=O | inactive |
| C/C=C/C(=O)c1cc(Cl)ccc1O | inactive |
| Cc1noc(C)c1NC(=O)Nc1ccc2c(c1)CC(=O)N([C@H](C)CO)C[C@@H](C)[C@@H](CN(C)Cc1ccc(Oc3ccccc3)cc1)O2 | inactive |
| C[C@H](CO)N1C[C@H](C)[C@H](CN(C)C(=O)CN2CCOCC2)Oc2ncc(C3=CCCCC3)cc2C1=O | inactive |
| C[C@@H]1CCCCO[C@H](CN(C)Cc2ccc3c(c2)OCO3)[C@@H](C)CN([C@@H](C)CO)C(=O)c2cc(NC(=O)Nc3ccc(F)cc3)ccc2O1 | active |
| COc1ccc(cc1)NC(=O)N1CC[C@]2(CC1)CN([C@@H](CO)c1[nH]c3cc(ccc3c12)OC)C(=O)CN1CCOCC1 | inactive |
| C=CCC[C@H](Cc1ccc(F)cc1)C(=O)OC[C@H](Cc1c[nH]c2ccccc12)NC(=O)[C@@H](CC=C)CC(=O)N(CCO)Cc1ccccc1 | active |

| SMILES | cytotoxicity call |
| --- | --- |
| C[C@H](CO)N1C[C@H](C)[C@H](CN(C)Cc2ccc(-c3ccccc3)cc2)Oc2ccc(NS(=O)(=O)c3ccccc3)cc2C1=O | inactive |
| COc1ccc(OC)c(S(=O)(=O)N2[C@@H]3CC[C@@H](C3)[C@H]2c2nc3cccc(OCc4ccccc4)c3[nH]2)c1 | inactive |
| O=C(Nc1cc(C(=O)Nc2ccc(S(=O)(=O)O)cc2S(=O)(=O)O)cc(C(=O)Nc2ccc(S(=O)(=O)O)cc2S(=O)(=O)O)c1)Nc1cc(C(=O)Nc2ccc(S(=O)(=O)O)cc2S(=O)(=O)O)cc(C(=O)Nc2ccc(S(=O)(=O)O)cc2S(=O)(=O)O)c1 | inactive |
| Cc1ccc2ncc(-c3ccc4cc(C)ccc4n3)cc2c1 | inactive |
| COc1ccccc1S(=O)(=O)N(C)C[C@@H]1OCc2cn(nn2)CCCC(=O)N([C@H](C)CO)C[C@H]1C | inactive |
| C[C@H](CO)N1C[C@H](C)[C@@H](CN(C)C(=O)Nc2ccc(C(F)(F)F)cc2)Oc2ccc(NC(=O)Nc3ccc(F)cc3)cc2CC1=O | active |
| C[C@H]1O[C@@H](O[C@H]2[C@@H](O)C[C@H](O[C@H]3[C@@H](O)C[C@H](O[C@H]4CC[C@@]5(C)[C@H](CC[C@@H]6[C@@H]5C[C@@H](O)[C@@]5(C)[C@@H](C7=CC(=O)OC7)CC[C@]65O)C4)O[C@@H]3C)O[C@@H]2C)C[C@H](O)[C@@H]1O | active |
| COc1ccc(CN(C)C[C@H]2OCCCC[C@@H](C)Oc3ccc(NC(=O)Cc4ccccc4)cc3C(=O)N([C@H](C)CO)C[C@H]2C)cc1 | inactive |
| COc1ccc(NC(=O)N(C)C[C@@H]2OCCCC[C@@H](C)Oc3ccc(NC(=O)CCC(F)(F)F)cc3C(=O)N([C@@H](C)CO)C[C@H]2C)cc1 | inactive |
| Cc1ccc[nH]c1=O | inactive |
| C[C@@H]1O[C@@H](O[C@H]2[C@H](O[C@H]3[C@H](O)[C@@H](O[C@@H]4O[C@H](CO)[C@@H](O)[C@H](O)[C@H]4O)[C@H](O[C@H]4CC[C@]5(C)[C@H]6CC[C@]78OC[C@@]9(CCC(C)(C)C[C@@H]97)[C@H](O)C[C@@]8(C)[C@]6(C)CC[C@H]5C4(C)C)O[C@@H]3C(=O)O)O[C@H](CO)[C@H](O)[C@@H]2O)[C@H](O)[C@H](O)[C@H]1O | active |
| C[C@@H]1CN([C@@H](C)CO)C(=O)c2cc(NC(=O)Nc3ccc(F)cc3)ccc2O[C@@H](C)CCCCO[C@@H]1CN(C)Cc1ccc(C(F)(F)F)cc1 | inactive |
| Cc1ccc(S(=O)(=O)n2cc([C@H]3CC(=O)N(C(=O)OCc4ccccc4)[C@H]3C(=O)Nc3cccc4cccnc34)c3ccccc32)cc1 | inactive |
| Cc1ccc(S(=O)(=O)N(C)C[C@H]2Oc3ccc(NC(=O)NC(C)C)cc3C(=O)N([C@@H](C)CO)C[C@H]2C)cc1 | inactive |
| CCC[C@@H](O)C#Cc1cnc2c(c1)C(=O)N([C@H](C)CO)C[C@H](C)[C@H](CN(C)S(=O)(=O)c1cccc(F)c1)O2 | inactive |
| Cc1noc(C)c1NC(=O)Nc1ccc2c(c1)CC(=O)N([C@H](C)CO)C[C@@H](C)[C@@H](CN(C)C(=O)NC(C)C)O2 | inactive |
| N[C@@H](CSCc1ccccc1Cl)C(=O)O | inactive |
| COc1ccc(S(=O)(=O)Nc2ccc3c(c2)C(=O)N([C@H](C)CO)C[C@@H](C)[C@H](CN(C)Cc2ccc(Cl)c(Cl)c2)OCCCC[C@@H](C)O3)cc1 | active |
| COc1ccc(Sc2ccc(N(C(=O)c3ccccc3Cl)C(=O)c3ccccc3Cl)cc2C#N)cc1 | active |
| C[C@@H]1CN([C@H](C)CO)C(=O)Cc2cc(NC(=O)Nc3ccc(F)cc3)ccc2O[C@@H]1CN(C)Cc1ccc(C(F)(F)F)cc1 | active |
| C[C@H]1CN([C@@H](C)CO)C(=O)c2cccc(NC(=O)Nc3ccccc3)c2O[C@@H]1CN(C)Cc1ccc(-c2ccccc2)cc1 | inactive |
| COc1cc(CN2CCC(C(=O)N[C@@H](c3ccc(-c4ccccc4)cc3)c3cnccn3)CC2)cc(OC)c1 | active |

| SMILES | cytotoxicity call |
| --- | --- |
| O=C(C[C@@H]1CC[C@H]2[C@@H](COC[C@H](O)CN2S(=O)(=O)c2ccccc2F)O1)NCc1ccccc1Cl | inactive |
| CCCCCCCCCCCCCCCC(=O)OCC(NC(=O)C(Cl)Cl)C(O)c1ccc([N+](=O)[O-])cc1 (centres undefined) | inactive |
| COc1ccc(CN(C)C[C@@H]2Oc3c(NC(=O)CCCCCC(=O)Nc4ccccc4N)cccc3C(=O)N([C@@H](C)CO)C[C@H]2C)cc1 | inactive |
| COc1ccc(NC(=O)Nc2ccc3c(c2)C(=O)N([C@H](C)CO)C[C@H](C)[C@@H](CN(C)C(=O)Nc2cccc4ccccc24)O3)cc1 | inactive |
| Cc1noc(C)c1NC(=O)N(C)C[C@@H]1OCCCC[C@H](C)Oc2ccc(NS(=O)(=O)c3ccccc3)cc2C(=O)N([C@@H](C)CO)C[C@H]1C | inactive |
| Cc1ccc(S(=O)(=O)Nc2ccc3c(c2)C(=O)N([C@@H](C)CO)C[C@@H](C)[C@@H](CN(C)Cc2ccc(Cl)c(Cl)c2)OCCCC[C@@H](C)O3)cc1 | active |
| NCC(=O)NC1CCCCC1 | inactive |
| C[C@H]1CN([C@@H](C)CO)C(=O)Cc2cc(NC(=O)Nc3ccc(C(F)(F)F)cc3)ccc2O[C@@H]1CN(C)Cc1ccc(Oc2ccccc2)cc1 | inactive |
| C[C@@H]1CN([C@@H](C)CO)S(=O)(=O)c2ccc(C3=CCCCC3)cc2O[C@H]1CN(C)C(=O)C1CCOCC1 | inactive |
| C[C@@H]1CCCCO[C@H](CN(C)Cc2ccccc2)[C@H](C)CN([C@@H](C)CO)C(=O)c2cc(NS(=O)(=O)c3ccc(Cl)cc3)ccc2O1 | active |
| O=C(O)[C@@H](O)Cc1ccc(O)c(O)c1 | inactive |
| C[C@@H]1CN([C@H](C)CO)C(=O)Cc2cc(NC(=O)CCCCCC(=O)Nc3ccccc3N)ccc2O[C@H]1CN(C)Cc1ccc(-c2ccccc2)cc1 | inactive |
| C[C@@H]1CN([C@@H](C)CO)C(=O)c2cc(NC(=O)Nc3ccc4c(c3)OCO4)ccc2O[C@@H](C)CCCCO[C@H]1CN(C)Cc1ccc2c(c1)OCO2 | inactive |
| Cc1cccc(C)c1Nc1nc2c(C)cc(C)c(C)c2s1 | inactive |
| C[C@H]1CCCCO[C@@H](CN(C)C(=O)Nc2ccc3c(c2)OCO3)[C@@H](C)CN([C@@H](C)CO)C(=O)c2cc(NC(=O)Nc3ccc(C(F)(F)F)cc3)ccc2O1 | inactive |
| Cc1noc(C)c1S(=O)(=O)Nc1ccc2c(c1)C(=O)N([C@H](C)CO)C[C@H](C)[C@@H](CN(C)C)OCCCC[C@H](C)O2 | inactive |
| C[C@H]1O[C@@H](O[C@H]2[C@@H](O)C[C@H](O[C@H]3[C@@H](O)C[C@H](O[C@H]4CC[C@@]5(C)[C@H](CC[C@@H]6[C@@H]5CC[C@]5(C)[C@@H](C7=CC(=O)OC7)CC[C@]65O)C4)O[C@@H]3C)O[C@@H]2C)C[C@H](O)[C@@H]1O | active |
| C[C@@H]1CN([C@H](C)CO)C(=O)c2cc(NS(=O)(=O)c3ccc(F)cc3)ccc2O[C@H]1CN(C)Cc1ccc(Cl)c(Cl)c1 | inactive |
| C[C@H](CO)N1C[C@H](C)[C@@H](CN(C)Cc2ccccc2)Oc2c(NC(=O)c3ccc(-c4nccs4)cc3)cccc2C1=O | inactive |
| CC(C)NC(=O)Nc1cccc2c1O[C@H](CN(C)S(=O)(=O)c1cccs1)[C@H](C)CN([C@H](C)CO)C2=O | inactive |
